For orientation: inhibition means the relative decrease from the control value, in per cent.

Data on 67 compounds can be found in PubChem BioAssay AID1259354 (Paczesny and Yang Labs, IUPUI and University of Michigan, 2018).

Values joined by “and” are separate entries in the source; they are usually repeats but may differ in a detail not shown here. Equal entries are not always repeated. The campaign covered roughly 78,000 compounds. About 1,800 (2.3%) were called active. Roughly 27% stayed inconclusive and do not appear here. No stated cut-off is given here; in the data, active means inhibition above about 30%; inconclusive means mostly about 10% to 28%; inactive means weaker than that. The sample as a whole holds a higher share of actives than the screen did.

Interleukin-1 receptor-like 1 (Homo sapiens), sequence (Q01638 whole entry, looked up): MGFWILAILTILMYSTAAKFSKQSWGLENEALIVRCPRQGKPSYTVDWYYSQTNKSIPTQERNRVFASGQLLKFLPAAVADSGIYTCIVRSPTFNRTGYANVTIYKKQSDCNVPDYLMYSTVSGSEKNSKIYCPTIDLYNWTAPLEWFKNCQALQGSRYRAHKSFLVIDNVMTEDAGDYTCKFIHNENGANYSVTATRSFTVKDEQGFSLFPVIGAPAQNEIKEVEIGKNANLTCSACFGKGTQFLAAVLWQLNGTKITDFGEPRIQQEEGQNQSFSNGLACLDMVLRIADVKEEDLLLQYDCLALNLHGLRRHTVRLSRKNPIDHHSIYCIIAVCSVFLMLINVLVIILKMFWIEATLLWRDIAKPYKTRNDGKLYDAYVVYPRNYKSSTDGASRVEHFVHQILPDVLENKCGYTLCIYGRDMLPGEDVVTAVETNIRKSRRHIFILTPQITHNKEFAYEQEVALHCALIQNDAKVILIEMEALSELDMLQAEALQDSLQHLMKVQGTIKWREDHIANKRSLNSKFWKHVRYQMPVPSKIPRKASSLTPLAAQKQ

This experiment has as its target Interleukin-1 receptor-like 1 (Homo sapiens) (UniProt Q01638). The experiment is described as follows: blocks human ST2 binding to IL-33, primary screen, biochemical, AlphaLISA (AID 1259354). The note with it: AlphaLISA ST2-Fc/biotin-IL-33 interaction, 1 h; at 17 µM, active compounds read high. For orientation: In Alpha technology, singlet oxygen from a donor bead excites a nearby acceptor bead.
Take `CC(C)CN(CC(C)C)S(=O)(=O)c1ccc(C(=O)Nc2sc3c(c2C#N)CCC3)cc1`: the inhibition result was “inactive”.

For the compound `O=C(CCN1C(=O)c2ccccc2C1=O)Nc1cccc(C(F)(F)F)c1`, the inhibition result is “inactive”. For the compound `COc1cccc(-c2c(C#N)c(N)n3c(nc4ccccc43)c2C#N)c1`, the inhibition entry was “inactive”. Regarding `COc1ccc(CC(=O)Nc2ccc(-c3nnc(-c4ccccc4)o3)cc2)cc1`, the inhibition entry was “inactive”.

In the case of `O=C1CCC(C(=O)N2CCN(Cc3cccnc3)CC2)CN1CC1CCCCC1` (configuration not stated), the inhibition result was “inactive”.

On to `COc1cccc(-c2ncnn2-c2sc3c(c2C#N)CCCCC3)c1`, for which the inhibition is 65% (active). On to `COc1ccc(NC(=O)Cn2cnc3scc(-c4ccccc4)c3c2=O)cc1Cl`, for which the inhibition result is “inactive”.

Regarding `COc1ccccc1OCCNC(=O)c1ccccc1O`, the inhibition result was “inactive”. Regarding `COc1ccc(Nc2ccn(-c3nc(-c4ccccc4)oc3-c3ccccc3)c(=O)n2)cc1`, the inhibition result is “inactive”. In the case of `CC1CCN(S(=O)(=O)c2ccc(Cl)c(C(=O)Nc3ccccc3[N+](=O)[O-])c2)CC1`, the inhibition was 34% (active). On to `O=C(CCn1cnnn1)NCc1cnn2ccccc12`, for which the inhibition was 30% (active). Regarding `Clc1ccc(-c2csc(Nc3ncccn3)n2)cc1`, the inhibition result is “inactive”. Turning to `O=C1CC2(CCCCC2)Oc2ccc(OCC(=O)N3CCOCC3)cc21`, the inhibition result is “inactive”. For the compound `Cc1ccc(-c2noc(CCC(=O)N(C)c3cc(Cl)ccc3C)n2)cc1`, the inhibition entry was “inactive”. Turning to `CCOc1ccc(NC(=O)C2CCN(S(=O)(=O)c3ccc(OC)c(OC)c3)CC2)cc1`, the inhibition entry was “inactive”. As for `COc1ccc(S(=O)(=O)Nc2c(C)n(C)n(-c3ccccc3)c2=O)cc1`, the entry is “inactive”; as for `COc1ccc(N2CCN(Cc3ccc(Br)s3)CC2)cc1`, 39% (active). As for `Cn1c(=O)c2c(nc(N3CCCCCC3)n2CC(O)COc2ccc(Cl)cc2)n(C)c1=O` (configuration not stated), the entry is “inactive”; as for `O=C1NC(=O)/C(=C\c2ccc(-c3ccc(F)c(Cl)c3)o2)S1`, 34% (active). Turning to `CCOc1ccc2[nH]c(C(=O)O)c(CCN)c2c1`, the inhibition result is “inactive”.

Regarding `Cc1cc(C)c2c(CC(=O)NCc3cccnc3N3CCOCC3)coc2c1`, the inhibition entry was “inactive”. For the compound `CC1CCCC(NC(=O)C2CCCN(S(=O)(=O)c3cnc[nH]3)C2)C1C` (configuration not stated), the inhibition entry was “inactive”. Take `CCn1c(C)csc1=Nc1cccc(C(F)(F)F)c1`: the inhibition entry is “inactive”. In the case of `O=C(Nc1ncnc2sc3c(c12)CCCC3)c1ccccc1`, the inhibition entry was “inactive”.

Regarding `O=S(=O)(Nc1ccccc1Br)c1ccccc1`, the inhibition entry was “inactive”.

For `c1cc(-c2nc3ccncc3[nH]2)ccn1`, the inhibition entry was “inactive”. In the case of `COc1ccc(/C=C2\C(=O)N(c3ccc(Cl)c(C(=O)O)c3)N=C2C)cc1Br`, the inhibition was 72% (active). Take `CCN(CC)C(=O)[C@@H]1C[C@H](n2cc(Cn3c(C)nc4ccccc43)nn2)CN1`: the inhibition entry is “inactive”. On to `CC(=O)Nc1ncc2c(n1)CC(c1ccc(F)cc1)CC2=O` (configuration not stated), for which the inhibition entry is “inactive”. As to `COc1ccc(Cl)cc1C(=O)N1CCN(c2cccc(Cl)c2)CC1`, the inhibition result was “inactive”. As to `COc1ccccc1C(=O)N/C(=C/c1ccc2c(c1)OCO2)C(=O)Nc1cccc(C(=O)O)c1`, the inhibition is 39% (active). Then `N#CC1=C(N)OC2=C(C(=O)CC(c3ccccc3)C2)C1c1cccs1` (configuration not stated), with “inactive”. Turning to `O=S(=O)(NCc1ccccc1)N1CCc2[nH]nc(C3CCC3)c2C1`, the inhibition result was “inactive”. Turning to `CCCc1nc(CN(C)C(=O)c2c(O)cccc2O)no1`, the inhibition result was “inactive”. As to `CCC(=O)Nc1ccc(Nc2nc(C)cc(Nc3ccc(OC)cc3)n2)cc1`, the inhibition result is “inactive”. As for `CSc1ccccc1NC(=O)c1cc(-c2ccc(Br)cc2)on1`, the entry is “inactive”; as for `CCOc1ccc(S(=O)(=O)Nc2ccccc2F)c2cccnc12`, “inactive”; as for `COc1ccc(Cl)cc1NC(=O)c1nn(-c2ccc(Cl)cc2)c(=O)c2ccccc12`, “inactive”. As for `O=C(COc1ccc([N+](=O)[O-])cc1)Nc1ccc(N2CCCC2)cc1`, the inhibition was 60% (active). As for `COc1ccc(N2CCN(Cc3nc4c(c(=O)[nH]c(=O)n4C)n3CCCO)CC2)cc1`, the inhibition result is “inactive”. With `C[C@@H](NC(=O)C1=C[C@@H](NC(=O)CS(=O)(=O)c2ccccc2)[C@@H](O)[C@H](O)C1)C(N)=O`, the inhibition entry was “inactive”. With `O=[N+]([O-])c1cc(Cl)ccc1N1CCN(c2ccc([N+](=O)[O-])c3cccnc23)CC1`, the inhibition is 56% (active).

Turning to `COc1ccc([N+](=O)[O-])cc1NC(=O)c1ccc(-c2ccccc2)cc1`, the inhibition entry is “inactive”.

In the case of `CCOc1ccc(C(C)=O)cc1N1C(=O)C2C3C=CC(CC3)C2C1=O` (configuration not stated), the inhibition entry is “inactive”. As to `N#Cc1c(-c2ccccc2)cc(-c2ccccc2)nc1SCC(=O)O`, the inhibition entry is “inactive”. Regarding `CN(C)CCCn1c(-c2ccc(Cl)cc2)csc1=Nc1ccccc1`, the inhibition was 63% (active) and 45% (active). Take `O=C(O)Cn1c2ccccc2c2cc(Cl)ccc21`: the inhibition entry was “inactive”. As for `Cc1ccc(C(=O)N2N=C(c3ccccc3)CC2c2ccccc2)cc1` (configuration not stated), the entry is “inactive”. As for `CCOc1ccc(-c2cc(C)n3nc(C(=O)OC)cc3n2)cc1`, the entry is “inactive”; as for `CC(C)c1ccc(CNCCCN(C)C)cc1`, “inactive”; as for `Cc1cc(C(=O)N(CC2CCN(C3Cc4ccccc4C3)CC2)CC2CCCO2)nc(C)n1` (configuration not stated), “inactive”.

Take `COc1ccc(C2=N/C(=C\c3ccc(C(C)C)cc3)C(=O)O2)cc1[N+](=O)[O-]`: the inhibition result is “inactive”. Then `CCOc1ccc(Cn2c(CNS(=O)(=O)c3cnn(C(F)F)c3C)nc3cccnc32)cc1`, with “inactive”. As for `O=C(CN1C(=O)/C(=C\c2ccc(C(F)(F)F)cc2)Sc2ccccc21)NCc1ccco1`, the figure is 32% (active); as for `CC(CN1CCN(C)C2(CCN(C(=O)c3ccco3)CC2)C1)c1ccccc1` (configuration not stated), 30% (active); as for `O=C(CN1CCN(Cc2ccc(F)cc2)C1=O)NCC1CCCO1` (configuration not stated), “inactive”. Then `CCc1cccc(NS(=O)(=O)c2cc(Br)cc3c2N(C(C)=O)C(C)C3)c1` (configuration not stated), with “inactive”; and `CN(C)C(=O)c1ccc(S(=O)(=O)NC2CCCCCC2)s1`, with “inactive”. As to `O=C(CN1C(=O)/C(=C\c2ccc(C(F)(F)F)cc2)Sc2ccccc21)NCC1CCCO1` (configuration not stated), the inhibition is 30% (active). As to `N#C/C(=C/c1ccc2c(c1)OCO2)c1nc(-c2cccc(Br)c2)cs1`, the inhibition is 30% (active).

`OCc1ccc(CN2CCC(n3cc(C4CCCCC4)nn3)CC2)o1`: the inhibition entry was “inactive”. Take `O=c1c2c(nc(SCc3ccccc3F)n1-c1ccccc1)CCS2`: the inhibition result is “inactive”. `Cc1ccc(NC(=O)CNCCOc2ccccc2)c(C)c1`: the inhibition entry is “inactive”. Regarding `CCOc1ccc(Sc2cc(C(=O)NC3CC3)c3ccccc3n2)cc1`, the inhibition entry was “inactive”. In the case of `CN1CCN(C(=O)CC2(c3ccccc3Cl)CC(=O)N(C3CCCC3)C2=O)[C@@H](c2ccccc2)C1` (some centres not stated), the inhibition result is “inactive”. As for `COc1ccc(N2CN=c3s/c(=C/c4ccc([N+](=O)[O-])cc4)c(=O)n3C2)cc1`, the inhibition result was “inactive”. Take `O=C(CN1CCCN(Cc2ccccc2)S1(=O)=O)NCCc1ccccc1`: the inhibition result is “inactive”.
